# PMC7862700, “An all-to-all approach to the identification of sequence-specific readers for epigenetic DNA modifications on cytosine”
# What was measured:
# Experiment in all cases: DAPPL (digital affinity profiling via proximity ligation, sequencing); 10 mM Tris-HCl pH 7.5, 50 mM NaCl, 1 mM DTT, 4% glycerol, room temperature, 30 min; GST-TFs on glutathione beads, 16-mer random dsDNA library, 0.1% formaldehyde crosslink after washing; high values mean tight binding
# FEV = target: T1, FEV (Homo sapiens, UniProt Q99581 1-238); conditions: protein: recombinant; tags: N-terminal GST; dsDNA, one strand shown
# T1 sequence: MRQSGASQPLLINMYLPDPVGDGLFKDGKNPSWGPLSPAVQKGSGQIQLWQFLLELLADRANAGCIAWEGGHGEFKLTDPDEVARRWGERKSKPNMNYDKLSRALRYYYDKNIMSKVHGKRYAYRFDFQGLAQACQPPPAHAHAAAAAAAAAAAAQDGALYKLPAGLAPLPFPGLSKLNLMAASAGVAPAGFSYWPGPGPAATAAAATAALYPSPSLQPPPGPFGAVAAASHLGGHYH
# Summary of the method: (§1)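 Yeast served to express human transcription factors as GST fusions, which were then captured on glutathione beads and labelled with DNA barcodes. Pooled with a tag-only sample, they were incubated with 200 nmole of a 16-mer random double-stranded DNA library for 30 min at room temperature in Tris/NaCl/DTT/glycerol buffer, washed, crosslinked with 0.1% formaldehyde, ligated by proximity, amplified by PCR and sequenced. Dividing each hexamer's read frequency for a factor by its frequency for the tag-only sample gives the binding signal.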
# ETV5 = ETV5 (Homo sapiens, UniProt P41161 1-510); conditions: protein: recombinant; tags: N-terminal GST; dsDNA, one strand shown
# Summary of the method: as §1
# HSF1 = HSF1 (Homo sapiens, UniProt Q00613 1-529); conditions: protein: recombinant; tags: N-terminal GST; chain copies: 3; dsDNA, one strand shown
# Summary of the method: as §1
# SPIC = target: T2, SPIC (Homo sapiens, UniProt Q8N5J4 1-248); conditions: protein: recombinant; tags: N-terminal GST; dsDNA, one strand shown
# T2 sequence: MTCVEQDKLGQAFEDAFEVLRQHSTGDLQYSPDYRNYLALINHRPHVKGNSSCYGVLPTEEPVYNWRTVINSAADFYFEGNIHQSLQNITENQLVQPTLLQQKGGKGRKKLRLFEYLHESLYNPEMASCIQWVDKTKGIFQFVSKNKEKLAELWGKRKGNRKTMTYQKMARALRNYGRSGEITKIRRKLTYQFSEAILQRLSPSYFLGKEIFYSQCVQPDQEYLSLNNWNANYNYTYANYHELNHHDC
# Summary of the method: as §1
# ELF4 = ELF4 (Homo sapiens, UniProt Q99607 1-663); conditions: protein: recombinant; tags: N-terminal GST; dsDNA, one strand shown
# Summary of the method: as §1
# ELK4 = target: T3, ELK4 (Homo sapiens, UniProt P28324-2 1-405); conditions: protein: recombinant; tags: N-terminal GST; dsDNA, one strand shown
# T3 sequence: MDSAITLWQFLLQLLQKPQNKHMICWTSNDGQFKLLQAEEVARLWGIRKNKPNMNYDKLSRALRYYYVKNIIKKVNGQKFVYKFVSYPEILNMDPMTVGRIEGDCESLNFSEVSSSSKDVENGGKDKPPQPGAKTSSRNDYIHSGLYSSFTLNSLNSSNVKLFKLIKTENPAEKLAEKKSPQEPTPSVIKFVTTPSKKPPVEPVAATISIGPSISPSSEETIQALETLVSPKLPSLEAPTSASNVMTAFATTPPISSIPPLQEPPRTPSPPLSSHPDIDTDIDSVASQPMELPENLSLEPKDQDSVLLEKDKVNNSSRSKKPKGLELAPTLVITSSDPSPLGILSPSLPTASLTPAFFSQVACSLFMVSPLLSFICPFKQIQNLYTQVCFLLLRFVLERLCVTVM
# Summary of the method: as §1
# ETV2 = target: T4, ETV2 (Homo sapiens, UniProt O00321 1-342); conditions: protein: recombinant; tags: N-terminal GST; dsDNA, one strand shown
# T4 sequence: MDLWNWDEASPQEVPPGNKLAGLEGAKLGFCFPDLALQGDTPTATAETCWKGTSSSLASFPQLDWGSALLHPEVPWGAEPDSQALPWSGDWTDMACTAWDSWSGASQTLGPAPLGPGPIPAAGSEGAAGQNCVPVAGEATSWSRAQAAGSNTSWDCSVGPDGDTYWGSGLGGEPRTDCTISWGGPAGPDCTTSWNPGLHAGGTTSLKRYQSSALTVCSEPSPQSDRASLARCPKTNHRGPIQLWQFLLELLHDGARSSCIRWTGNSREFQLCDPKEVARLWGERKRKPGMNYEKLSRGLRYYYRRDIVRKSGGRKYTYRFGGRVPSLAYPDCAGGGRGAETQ
# Summary of the method: as §1
# ELF3 = target: T5, ELF3 (Homo sapiens, UniProt P78545 1-371); conditions: protein: recombinant; tags: N-terminal GST; dsDNA, one strand shown
# T5 sequence: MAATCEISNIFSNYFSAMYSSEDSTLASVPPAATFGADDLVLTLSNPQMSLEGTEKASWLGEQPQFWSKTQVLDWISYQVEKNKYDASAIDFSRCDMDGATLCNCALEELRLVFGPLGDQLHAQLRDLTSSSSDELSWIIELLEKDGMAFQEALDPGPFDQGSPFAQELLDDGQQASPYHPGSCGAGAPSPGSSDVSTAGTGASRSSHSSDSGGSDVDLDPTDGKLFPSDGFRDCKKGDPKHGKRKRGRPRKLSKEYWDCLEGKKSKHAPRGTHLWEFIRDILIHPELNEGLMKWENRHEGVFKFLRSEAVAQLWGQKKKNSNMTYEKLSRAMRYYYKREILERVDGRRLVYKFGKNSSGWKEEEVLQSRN
# Summary of the method: as §1
# CRX = CRX (Homo sapiens, UniProt O43186 1-299); conditions: protein: recombinant; tags: N-terminal GST; dsDNA, one strand shown
# Summary of the method: as §1
# ETV1 = ETV1 (Homo sapiens, UniProt P50549 1-477); conditions: protein: recombinant; tags: N-terminal GST; dsDNA, one strand shown
# Summary of the method: as §1
# Sequence of CRX (O43186 whole entry): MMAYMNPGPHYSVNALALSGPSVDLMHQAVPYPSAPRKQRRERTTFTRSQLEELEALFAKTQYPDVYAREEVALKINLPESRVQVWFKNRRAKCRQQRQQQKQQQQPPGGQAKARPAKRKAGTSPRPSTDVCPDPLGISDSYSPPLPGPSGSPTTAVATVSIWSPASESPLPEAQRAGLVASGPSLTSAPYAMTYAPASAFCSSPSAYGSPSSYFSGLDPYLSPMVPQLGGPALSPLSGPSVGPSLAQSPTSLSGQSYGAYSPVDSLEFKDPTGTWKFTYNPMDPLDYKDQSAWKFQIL
# Sequence of HSF1 (Q00613 whole entry): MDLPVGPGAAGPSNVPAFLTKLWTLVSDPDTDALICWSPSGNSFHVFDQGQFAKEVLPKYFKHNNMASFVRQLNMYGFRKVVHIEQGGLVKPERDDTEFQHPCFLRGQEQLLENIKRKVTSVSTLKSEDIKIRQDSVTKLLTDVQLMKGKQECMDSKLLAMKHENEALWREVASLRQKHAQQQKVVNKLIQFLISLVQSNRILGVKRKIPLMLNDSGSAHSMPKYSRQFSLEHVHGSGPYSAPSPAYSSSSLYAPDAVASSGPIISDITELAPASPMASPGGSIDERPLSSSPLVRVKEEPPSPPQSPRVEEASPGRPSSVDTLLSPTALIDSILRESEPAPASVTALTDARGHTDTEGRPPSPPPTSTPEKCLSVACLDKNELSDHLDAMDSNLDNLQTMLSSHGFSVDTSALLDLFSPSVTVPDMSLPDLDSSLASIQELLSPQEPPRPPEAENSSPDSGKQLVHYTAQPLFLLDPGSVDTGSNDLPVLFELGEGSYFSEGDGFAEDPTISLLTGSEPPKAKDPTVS
# Sequence of ETV5 (P41161 whole entry): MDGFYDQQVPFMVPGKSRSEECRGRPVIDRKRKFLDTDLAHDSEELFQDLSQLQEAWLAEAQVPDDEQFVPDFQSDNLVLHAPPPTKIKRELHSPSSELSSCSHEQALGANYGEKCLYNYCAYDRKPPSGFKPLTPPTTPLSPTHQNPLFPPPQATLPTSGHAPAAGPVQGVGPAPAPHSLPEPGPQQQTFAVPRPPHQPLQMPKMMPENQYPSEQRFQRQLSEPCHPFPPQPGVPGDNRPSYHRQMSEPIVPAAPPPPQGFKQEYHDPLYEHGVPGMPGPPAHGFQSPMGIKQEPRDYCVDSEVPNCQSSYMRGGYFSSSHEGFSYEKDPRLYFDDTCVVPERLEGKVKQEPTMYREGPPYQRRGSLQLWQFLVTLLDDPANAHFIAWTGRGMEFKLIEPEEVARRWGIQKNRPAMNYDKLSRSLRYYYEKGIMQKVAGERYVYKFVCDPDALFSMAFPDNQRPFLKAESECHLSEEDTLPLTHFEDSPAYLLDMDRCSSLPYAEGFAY
# Sequence of ETV1 (P50549 whole entry): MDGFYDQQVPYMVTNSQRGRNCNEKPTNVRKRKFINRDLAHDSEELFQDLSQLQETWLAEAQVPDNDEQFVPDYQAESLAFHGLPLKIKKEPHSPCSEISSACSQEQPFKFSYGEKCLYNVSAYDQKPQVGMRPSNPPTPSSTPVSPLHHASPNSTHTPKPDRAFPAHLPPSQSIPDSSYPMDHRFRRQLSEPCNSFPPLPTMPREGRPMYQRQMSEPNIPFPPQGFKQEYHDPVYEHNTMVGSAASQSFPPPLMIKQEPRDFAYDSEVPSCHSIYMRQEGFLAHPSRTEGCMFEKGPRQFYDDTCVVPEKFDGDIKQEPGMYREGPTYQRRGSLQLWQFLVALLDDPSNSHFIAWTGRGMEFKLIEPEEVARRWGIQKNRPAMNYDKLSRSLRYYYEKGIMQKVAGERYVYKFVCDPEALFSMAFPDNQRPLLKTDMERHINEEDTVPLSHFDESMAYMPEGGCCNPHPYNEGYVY
# Sequence of ELF4 (Q99607 whole entry): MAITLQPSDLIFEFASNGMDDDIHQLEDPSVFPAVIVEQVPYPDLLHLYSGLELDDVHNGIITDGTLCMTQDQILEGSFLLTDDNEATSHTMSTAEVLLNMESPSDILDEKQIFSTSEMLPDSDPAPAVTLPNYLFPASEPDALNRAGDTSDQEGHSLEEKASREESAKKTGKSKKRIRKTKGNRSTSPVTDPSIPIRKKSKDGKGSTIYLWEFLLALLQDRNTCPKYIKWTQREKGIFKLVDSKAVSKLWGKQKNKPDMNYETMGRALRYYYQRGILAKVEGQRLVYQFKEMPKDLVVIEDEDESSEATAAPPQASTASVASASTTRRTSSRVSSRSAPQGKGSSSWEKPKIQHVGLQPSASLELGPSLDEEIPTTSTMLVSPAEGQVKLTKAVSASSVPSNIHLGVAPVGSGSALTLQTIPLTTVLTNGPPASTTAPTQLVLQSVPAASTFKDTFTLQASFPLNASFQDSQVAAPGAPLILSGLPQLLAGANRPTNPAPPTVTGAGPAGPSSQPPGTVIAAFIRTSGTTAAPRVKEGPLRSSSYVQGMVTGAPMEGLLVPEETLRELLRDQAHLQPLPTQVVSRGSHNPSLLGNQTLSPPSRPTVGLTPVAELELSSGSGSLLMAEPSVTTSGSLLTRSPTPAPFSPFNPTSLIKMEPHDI
sequence,measurement,setting,value
ATCCGC,binding signal,FEV,"2.09 fold enrichment (6-mer frequency, TF over GST control)"
same,binding signal,ETV5,"1.78 fold enrichment (6-mer frequency, TF over GST control)"
same,binding signal,HSF1,"1.58 fold enrichment (6-mer frequency, TF over GST control)"
same,binding signal,SPIC,"1.68 fold enrichment (6-mer frequency, TF over GST control)"
same,binding signal,ELF4,"1.65 fold enrichment (6-mer frequency, TF over GST control)"
same,binding signal,ELK4,"1.6 fold enrichment (6-mer frequency, TF over GST control)"
same,binding signal,ETV2,"1.9 fold enrichment (6-mer frequency, TF over GST control)"
same,binding signal,ELF3,"1.62 fold enrichment (6-mer frequency, TF over GST control)"
same,binding signal,CRX,"2.06 fold enrichment (6-mer frequency, TF over GST control)"
same,binding signal,ETV1,"1.8 fold enrichment (6-mer frequency, TF over GST control)"
